# Screening results: PubChem BioAssay, Paczesny and Yang Labs, IUPUI and University of Michigan
# The entries come from a sample that favours hits as a whole.
# ST2 IL33 inh: IL1RL1 inhibition; AlphaLISA ST2-Fc/biotin-IL-33 interaction, 1 h; hit rate 2.3% among 78,000; inhibition, % for hits at 17 µM; Q01638; in the data active means inhibition above about 30%
# Target sequence (Q01638 whole entry, looked up): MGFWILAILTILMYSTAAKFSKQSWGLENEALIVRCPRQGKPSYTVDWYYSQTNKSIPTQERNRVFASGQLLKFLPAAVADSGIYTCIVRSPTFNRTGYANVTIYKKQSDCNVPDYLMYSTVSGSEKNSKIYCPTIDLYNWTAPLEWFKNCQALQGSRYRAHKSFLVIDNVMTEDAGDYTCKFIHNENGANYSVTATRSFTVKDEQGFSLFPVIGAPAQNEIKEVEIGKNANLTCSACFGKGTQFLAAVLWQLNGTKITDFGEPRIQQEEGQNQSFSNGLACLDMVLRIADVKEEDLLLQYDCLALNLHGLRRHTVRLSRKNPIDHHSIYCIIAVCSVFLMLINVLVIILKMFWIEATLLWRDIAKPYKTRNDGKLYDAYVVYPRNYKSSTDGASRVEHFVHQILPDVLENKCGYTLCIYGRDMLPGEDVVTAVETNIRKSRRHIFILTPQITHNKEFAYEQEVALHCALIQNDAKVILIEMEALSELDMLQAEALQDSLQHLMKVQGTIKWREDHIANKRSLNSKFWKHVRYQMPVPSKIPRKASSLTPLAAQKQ
# Numbers without * were called inactive; i = inactive.
SMILES,ST2 IL33 inh
Cc1cccc(-c2noc([C@@H]3C[C@@H](O)CN3Cc3ccc([N+](=O)[O-])cc3)n2)c1,i
O=C(NC1CC1)c1ccc2c(c1)N(Cc1c(F)cccc1Cl)C(=O)CS2,i
CC1=C(n2nnc3ccccc32)C(c2ccccc2)C(C#N)=C(N)O1 (stereo not drawn),i
CC(=O)c1ccc(NC(=O)COc2ccc(C)cc2C)cc1,i
CC(C)=CCC[C@](C)(O[C@@H]1O[C@H](CO)[C@@H](O)[C@H](O)[C@H]1O)[C@H]1CC[C@]2(C)[C@@H]1[C@H](O)CC1[C@@]3(C)CC[C@H](O)C(C)(C)C3[C@@H](O[C@@H]3O[C@H](CO)[C@@H](O)[C@H](O)[C@H]3O[C@@H]3O[C@H](CO)[C@@H](O)[C@H](O)[C@H]3O)C[C@]12C (stereo partly drawn),i
Cc1ccc2oc(-c3ccc(NC(=O)c4cccnc4)cc3O)nc2c1,i
O=C(c1cccc(F)c1)N1CCCCCC1,i
Cc1nc2n(C)c3ccccc3n2c1C(=O)OCCN1CCCCC1,i
COc1cccc(C2CCN2C(=O)CC(=O)Nc2ccc(C)cc2)c1 (stereo not drawn),31.0%*
O=C1C(=Cc2cccn2-c2ccccc2)C(=O)c2ccccc21,31.0%*
O=C1/C(=C/c2ccccc2[N+](=O)[O-])Sc2ccccc21,31.0%*
COC(=O)C1=C(C)Nc2nc(SCc3ccccc3)[nH]c(=O)c2C1c1ccc(OC)cc1 (stereo not drawn),i
Cc1cc(CN2C(=O)C(=O)c3ccccc32)c(C)cc1CN1C(=O)C(=O)c2ccccc21,i
CC(=O)Nc1cccc(NS(=O)(=O)c2ccc(Cl)cc2)c1,i
CC(C)C(=O)N1c2ccccc2NC2=C(C(=O)CCC2)C1c1ccco1 (stereo not drawn),30.0%*
COc1cc(/C=C2/C(=O)N(c3ccc(Cl)c(Cl)c3)N=C2C)ccc1OCC#N,i
O=C1NC(=O)/C(=C\c2ccccc2OCc2ccccc2)S1,i
CC(C)c1ccc(NC(=O)c2ccc(Cl)cc2[N+](=O)[O-])cc1,i
COc1cccc(NC(=O)N[C@H]2[C@H](O)[C@@H](N3CCCC3)[C@@H]3OC[C@H]2O3)c1,47.0%*
CN(c1ccccc1)c1ncnc(N)c1[N+](=O)[O-],i
O=[N+]([O-])c1cc(CN2CCOCC2)ccc1O,i
CCN(Cc1ccccc1)C(=O)CCN1CCCN(C)CC1,i
CC1CN(C)C(C)c2c1oc1ccc([N+](=O)[O-])cc21 (stereo not drawn),43.0%*
O=C(CC1Nc2ccccc2NC1=O)Nc1ccc(SC(F)F)cc1 (stereo not drawn),i
COc1ccccc1N1CCN([C@H]2[C@@H]3OC[C@@H](O3)[C@@H](NCc3ccc(-c4ccccc4)cc3)[C@@H]2O)CC1,i
SMILES,ST2 IL33 inh
Cc1cc(N2CCN(c3cc(N4CCN(CCO)CC4)ccc3[N+](=O)[O-])CC2)c2ccccc2n1,i
CNCCC(=O)c1ccccc1,i
Nc1ccc(Oc2ccc(-c3nc(N)nc(N)n3)cc2)cc1,i
COc1cc(/C=C2\C(=O)N(c3cccc(C(=O)O)c3)N=C2C)cc([N+](=O)[O-])c1O,i
Cc1ccc(C(=O)NC(NC(=O)c2ccc(Cl)cc2)C(Cl)Cl)cc1 (stereo not drawn),i
Cc1ccc(C(=O)N2CCN(S(=O)(=O)c3cc4c5c(c3)CCN5C(=O)CC4)CC2)cc1,i
CCOC(=O)C1=C(C)Nc2nc(SCC)[nH]c(=O)c2C1c1cccnc1 (stereo not drawn),i
CN(C)c1ccc(/C=C(\C#N)c2ccc([N+](=O)[O-])cc2)cc1,i
COCCn1c(CNS(=O)(=O)c2ccccc2Cl)nc2cccnc21,i
C=CCOc1ccc(C=Nc2ccc(C(C)C)cc2)c(O)c1,41.0%*
COc1cccc2c1OC1(C)CC2NC(=O)N1c1ccc(F)cc1 (stereo not drawn),i
Cc1c(C)n(CC(O)CN2CCOCC2)c2ccccc12 (stereo not drawn),i
c1ccc(N=c2scc(-c3ccccc3)n2CCN2CCOCC2)cc1,i
Cc1cc(C(=O)N2CCN(C(C)C)CC2)c2cccc(C)c2n1,i
CC1=C(C(=O)Nc2ccccn2)C(c2ccc(N(C)C)cc2)C2=C(CC(C)(C)CC2=O)N1 (stereo not drawn),i
O=[N+]([O-])c1cccc(CN2CCC(N3CCCCCC3)CC2)c1,i
COCc1cc(C)n(CC(=O)c2ccccc2)c(=O)c1C#N,i
CSC1=N/C(=C\c2ccc(C(=O)O)cc2)C(=O)S1,i
COc1ccc([N+](=O)[O-])cc1CSc1nnc(N)s1,i
Cc1csc(=Nc2ccccc2)n1CC(O)c1ccc([N+](=O)[O-])cc1 (stereo not drawn),39.0%*
CCCc1nnc(C[C@@H]2C[C@@H](C(C)C)[C@H](CN3CCC(C(N)=O)CC3)C=C2C)o1,i
Cc1ccc2nc(-c3ccccn3)c(Nc3ccc4c(c3)OCO4)n2c1,32.0%*
CC1=C[C@@H](CNC(=O)c2ccco2)[C@H](C(C)C)C[C@H]1CC(=O)NC1CCCC1,i
CCOC(=O)CNC(=O)N1CCCC(C(=O)c2ccc(OC)cc2C)C1 (stereo not drawn),i
Cc1ccc2c(N)c(C(=O)c3ccc(Cl)cc3)sc2n1,i
SMILES,ST2 IL33 inh
O=c1[nH]c2ccc(N=Cc3ccc(O)cc3O)cc2[nH]1,i
COc1ccccc1/C=C1\C(=O)N(c2ccc(Cl)c(Cl)c2)N=C1C,i
CCCCNC(=O)CN1C(=O)/C(=C/c2ccccc2F)Sc2ccccc21,i
COc1ccc(-c2noc([C@@H]3Cc4nc[nH]c4CN3C(=O)Nc3ccc(Cl)cc3)n2)cc1,i
CSc1nc2c(c(=O)[nH]1)C(c1cccnc1)C1=C(CCCC1=O)N2 (stereo not drawn),i
Cc1ccccc1N=C1NC(=O)c2cccc([N+](=O)[O-])c21,i
COCC(=O)Nc1c(C(=O)Nc2cccc(F)c2)oc2ccccc12,i
Cc1nc(CNC(=O)c2cccc(Cn3cccn3)c2)cs1,i
Cc1ccsc1[C@@H]1CCN(C2CC=CC2)C[C@H]1O,i
CN(c1ccccc1)c1ccc(/C=C/[N+](=O)[O-])cc1,50.0%*
O=C(c1cc(=O)[nH]c2ccccc12)N1CC(c2ccncc2)C1,i
O=C(Nc1ccc(-c2noc(-c3ccccc3[N+](=O)[O-])n2)cc1)c1cccc(Br)c1,i
COc1cc2c(cc1OC)CN(Cc1cccc(O)c1)CC2,i
c1ccc2c(SCc3nc4ccccc4[nH]3)nncc2c1,i
COc1ccc(Cl)cc1/C=C1\C(=O)Nc2ccc(Br)cc21,35.0%*
O=C(Oc1ccc2cc(-c3nc4ccccc4s3)c(=O)oc2c1)c1ccco1,i
CC1=CC(=NC(=NS(=O)(=O)c2ccc(C)cc2)c2ccccc2)C(C)=CC1=O,44.0%*
CC(C)c1ccc(NC(=O)O[C@@H]2CO[C@H]3[C@@H]2OC[C@@H]3NS(=O)(=O)c2ccccc2C#N)cc1,i
C=CCN1C(=O)/C(=c2/sc3nc4ccccc4n3c2=O)c2ccccc21,31.0%*
O=C1CC(Nc2ccc(Br)cc2)C(=O)N1c1cccc(Cl)c1 (stereo not drawn),32.0%*
Nc1ccc(Cl)c(NC(=O)CC(=O)c2ccccc2)c1,i
NC(=O)Cc1c[nH]c2cccc(O)c12,101.0%*
COc1cc(-c2ncnn2-c2ccc(F)c([N+](=O)[O-])c2)ccc1OCc1ccccc1,i
Cc1nc(-c2cccc(S(=O)(=O)N3CCCC4(CCNC4)C3)c2)no1 (stereo not drawn),i
O[C@@H]1C[C@@H](c2nc(-c3ccc(C(F)(F)F)cc3)no2)N(Cc2ccc(-c3ccccn3)cc2)C1,i
O=C1c2ccccc2-c2ncnc3c(S(=O)(=O)O)cc(O)c1c23,i
O=c1n(Cc2cccc(F)c2F)nc(C2CCNCC2)n1Cc1ccccc1,i
O=[N+]([O-])c1cccc(CN2CCN(Cc3ccc4c(c3)OCO4)CC2)c1,i
O=C(CCc1ccc(O)c(O)c1)CCC(O)Cc1ccc(O)c(O)c1 (stereo not drawn),i
